# Assay results taken from PMC7826789 (International Journal of Molecular Sciences, 2021).
smiles,measurement,setting,value
COc1cc2ncnc(Nc3cccc(Cl)c3F)c2cc1O[C@H]1CC[C@H]([C@@H]2NCCNC2=O)CC1 [BI00133844],Kinases covered,SRC,SRC
CCCS(=O)(=O)Nc1ccc(F)c(-n2cc(-c3cncc(OC)c3)nn2)c1F [BI00865461],Kinases covered,SRMS,SRMS
COc1ccc2cc(-c3c(-c4ccncc4)nc(-c4ccc(S(C)(=O)=O)cc4C)n3C)ccc2c1 [SB-633825],Kinases covered,STK10,STK10
COc1cc2ncn(-c3cc(OCC4CCCO4)c(C(N)=O)s3)c2cc1OC (stereo not shown) [GSK204607],Kinases covered,STK10,STK10
CC(C)N1CC(=O)N(C)c2cnc(Nc3cccc(S(=O)(=O)CCN4CCOCC4)c3)nc21 [BI00009348],Kinases covered,STK16,STK16
same,Kinases covered,TAK1,TAK1
C[C@@H]1CCNC(=O)c2cc3ccc(C(=O)Nc4nc5ccccc5n4CCCN(C)C)cc3n21 [BI00645435],Kinases covered,STK17B,STK17B
CNc1nc(-c2ccc3c(N)n[nH]c3c2)cc(N2C[C@@H](C(=O)Nc3ccccc3)CC[C@H]2C)n1 [GSK2298859],Kinases covered,STK17B,STK17B
O=C(Nc1cccc(-c2nn3ncccc3c2-c2ccnc(Nc3cccnc3)n2)c1)c1c(F)cccc1F [GSK312879],Kinases covered,STK36,STK36
COC[C@@H](C)N[C@H]1CC[C@H](Nc2cc(-c3cccc(NCC4(C#N)CCOCC4)n3)c(Cl)cn2)CC1 [NVP-2],Kinases covered,TAOK3,TAOK3
CN(C)C/C=C/C(=O)Nc1ccc(C(=O)Nc2cccc(Nc3ncc(Cl)c(-c4c[nH]c5ccccc45)n3)c2)cc1 [THZ1],Kinases covered,TBK1,TBK1
COc1cc(-c2cncc(-c3cnn(C4CCNCC4)c3)c2)cc(OC)c1OC [K05908],Kinases covered,TGFBR1,TGFBR1
Cc1ccc(-c2cc(-c3c[nH]nc3-c3ccccn3)ccn2)cc1 [GW684088],Kinases covered,TGFBR1,TGFBR1
CCn1cc(-c2ccnc3[nH]c(-c4cccc(CN(C)C)c4)cc23)c(-c2ccc(NC(=O)N(C)C)cc2)n1 [GSK1070916],Kinases covered,TIE2,TIE2
CCS(=O)(=O)c1ccc(OC)c(Nc2ncc(-c3cccc(OC)c3)o2)c1 [GW580509X],Kinases covered,TNK1,TNK1
COc1cc(N2CCN(C)CC2)ccc1Nc1ncc2c(n1)N(C)c1ccccc1C(=O)N2 [XMD8-87],Kinases covered,TNK2,TNK2
CNS(=O)(=O)c1ccc(N(C)C)c(Nc2ncnc3cc(OC)c(OC)cc23)c1 [GSK114],Kinases covered,TNNI3K,TNNI3K
CC(=O)c1c(C)c2cnc(Nc3ccc(N4CCNCC4)cn3)nc2n(C2CCCC2)c1=O [PFE-PKIS 32],Kinases covered,TTK,TTK
CCS(=O)(=O)c1ccc(OC)c(Nc2ncc(-c3cccc(F)c3)o2)c1 [GW621970X],Kinases covered,YES,YES
